697 NFkB inh – inhibitors of PMA/ionomycin-induced NF-kB reporter, 697 cells, primary screen, B-cell NF-kB inhibitor project, cell-based, luminescence, uHTS. 697 B-cell NF-kB luciferase reporter, 16 h. inhibition, % at 4 µM. 330,000 compounds, 0.33% hits; in the data active means inhibition above about 35%
Gli-Sufu block – Gli-Sufu pathway antagonists, primary screen, luciferase luminescence, Sufu-KO-LIGHT cells, uHTS; 340,000 compounds, 0.74% hits; inhibition, % at 5 µM; AID 588413, 2011; Sufu-KO-LIGHT fibroblasts, Gli luciferase reporter luminescence;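 active means inhibition above about 55%, limit read from the data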;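 further: 0% = DMSO-treated cells and 100% = wells with medium but no cells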
aSyn UTR inh – MLPCN primary screen, SNCA 5' untranslated region; 300,000 compounds, 0.82% hits; alpha-synuclein 5'UTR reporter, inhibitor activity; inhibition, % (tested at 7.5 µM); in the data active means inhibition above about 60%;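 further: H4 neuroglioblastoma cells stably carrying SNCA 5'UTR luciferase fusion; 0% = DMSO wells and 100% = positive control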
Mdm2 MdmX PPI – inhibitors of human Mdm2-MdmX association, primary screen, cell-based, luminescence, split luciferase, SaOS-2, uHTS; Protein Mdm4 (Homo sapiens) + E3 ubiquitin-protein ligase Mdm2 (Homo sapiens), …; SaOS-2 split-luciferase Mdm2/MdmX complementation; inhibition, % at 8 µM; 330,000 compounds, 3% hits;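 active means inhibition of at least 50% at 8 µM in the primary screen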
Target sequence (O15151 whole entry, looked up): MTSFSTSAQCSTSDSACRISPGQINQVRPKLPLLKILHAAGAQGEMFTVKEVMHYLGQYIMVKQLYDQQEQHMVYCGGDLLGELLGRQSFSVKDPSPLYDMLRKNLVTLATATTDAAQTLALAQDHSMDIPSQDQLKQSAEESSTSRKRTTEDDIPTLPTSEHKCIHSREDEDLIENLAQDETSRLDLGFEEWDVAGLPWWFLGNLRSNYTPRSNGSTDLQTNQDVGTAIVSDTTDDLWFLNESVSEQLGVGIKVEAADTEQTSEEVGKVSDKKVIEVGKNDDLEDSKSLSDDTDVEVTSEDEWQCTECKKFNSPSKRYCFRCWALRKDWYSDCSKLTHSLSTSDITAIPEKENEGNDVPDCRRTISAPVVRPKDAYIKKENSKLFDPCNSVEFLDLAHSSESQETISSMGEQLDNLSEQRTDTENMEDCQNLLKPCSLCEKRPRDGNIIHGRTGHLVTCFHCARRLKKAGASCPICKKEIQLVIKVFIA
Target sequence (Q00987 whole entry, looked up): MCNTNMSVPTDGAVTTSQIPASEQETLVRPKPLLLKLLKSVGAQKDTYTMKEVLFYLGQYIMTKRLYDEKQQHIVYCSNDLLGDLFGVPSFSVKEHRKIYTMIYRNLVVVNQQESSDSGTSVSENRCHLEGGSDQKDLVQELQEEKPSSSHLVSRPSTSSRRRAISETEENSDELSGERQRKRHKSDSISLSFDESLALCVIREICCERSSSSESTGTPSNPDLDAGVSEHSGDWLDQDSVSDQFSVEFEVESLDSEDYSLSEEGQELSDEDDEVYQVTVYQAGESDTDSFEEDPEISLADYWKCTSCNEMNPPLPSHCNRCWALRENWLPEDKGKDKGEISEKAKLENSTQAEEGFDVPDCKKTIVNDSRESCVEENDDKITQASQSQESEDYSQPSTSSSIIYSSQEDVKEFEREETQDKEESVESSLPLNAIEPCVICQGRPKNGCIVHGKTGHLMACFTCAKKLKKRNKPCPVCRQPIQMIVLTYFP
Jurkat NFkB inh – inhibitors of induced NF-kB luciferase reporter, primary screen, TCR NF-kB activation inhibitor project, cell-based, luminescence, uHTS; 330,000 compounds, 0.53% hits; inhibition, % at 4 µM; AID 435003, 2010; Jurkat, PMA/ionomycin-induced NF-kB luciferase reporter; in the data active means inhibition above about 50%
CSC inhib – cancer stem cell viability inhibitors, primary screen, luminescence; cancer stem cell-like cells viability; AID 2717, 2010; 300,000 compounds, 1.1% hits; inhibition, % at 7.5 µM; in the data active means inhibition above about 75%; tested in HMLE shEcad cells
Gli antag conf – Gli-SUFU pathway antagonists, confirmation, single concentration, luciferase luminescence, Sufu-KO-LIGHT cells | shares compounds with Gli-Sufu block | Gli luciferase reporter | inhibition, % at 5 µM | 2,500 compounds, 40% hits | AID 602428, 2012;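 active means mean inhibition at 5 µM reaching about 45%, limit read from the data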;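 further: plate controls were DMSO-treated cells for no effect and wells lacking cells for full effect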
SufuKO cytotox – cytotoxicity in Sufu-KO-LIGHT cells, confirmation, cytotoxicity control for Gli-SUFU antagonist project, cell-based, ATP luminescence, single concentration | shares compounds with Gli-Sufu block | cytotoxicity, % at 5 µM | 2,500 compounds, 32% hits;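 active means mean cytotoxicity at 5 µM above about 25%, limit read from the data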;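 further: cells exposed to compound overnight for roughly 16 to 18 hours; plate controls were DMSO wells with cells for no effect and medium without cells for full effect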
Wnt3a counter – Wnt3a reporter signal inhibition, confirmation, counter-screen for Gli-SUFU antagonist project, Wnt-LIGHT cells, luminescence, single concentration; AID 651995, 2013; Wnt3a-driven luciferase reporter; 2,500 compounds, 20% hits; inhibition, % at 6.25 µM; shares compounds with Gli-Sufu block;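 active means mean inhibition above about 25%, limit read from the data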
Numbers without * were called inactive; / = no result shown. Compounds with a hit are over-represented: about 4.5% of the library has one in this group of screens.

SMILES | 697 NFkB inh | Gli-Sufu block | aSyn UTR inh | Mdm2 MdmX PPI | Jurkat NFkB inh | CSC inhib | Gli antag conf | SufuKO cytotox | Wnt3a counter
CN1CCN(C(=O)CCNC(=O)Cn2ccc3ccccc3c2=O)CC1 | -3 | 99* | -25 | 15 | -3 | -3 | 10 | 2 | -9
CC1CCN(C(=O)Cn2nnc(-c3ccc(C(C)C)cc3)n2)CC1 | -3 | 11 | -1 | 34 | -1 | 2 | / | / | /
CCCc1nc(SCC(=O)Nc2nnc(SCC)s2)c2c(=O)n(C)c(=O)n(C)c2n1 | 3 | 58* | 4 | 13 | 8 | 31 | 56* | 35* | 7
COc1ccc(CCNC(=O)c2nnn(CC(=O)Nc3cccc(F)c3)c2N)cc1OC | 21 | -4 | 6 | 0 | 4 | 1 | / | / | /
C/C(=N\NC(=O)c1c([N+](=O)[O-])c(C)nn1C)c1ccc(NC(=O)c2ccc(C)o2)cc1 | -25 | -28 | -104 | -3 | -27 | / | / | / | /
O=C1CCCN1C(=O)CSc1ccc2ccccc2n1 | 10 | 0 | / | -11 | -5 | / | / | / | /
CCOC(=O)c1ccc2c(c1)n(CC)c(/C=C/Nc1ccccc1)[n+]2CC | -21 | 54 | -5 | 22 | 46 | -5 | 53* | 34* | -13
COc1ccc2cc(/C=N/O)c(Cl)nc2c1 | -25 | 26 | -53 | -9 | -3 | / | / | / | /
Cn1c(=O)c2ccccc2n(Cc2cccc(F)c2)c1=O | -50 | 54 | 19 | 1 | -19 | 0 | 27 | 3 | 0
CC(C(=O)NCCc1ccc(F)cc1)N1CCN(Cc2ccccc2)CC1 (centres undefined) | 7 | 6 | -37 | 5 | -2 | -6 | / | / | /
O=C(/C=C/c1ccco1)NCCc1ccccc1 | -37 | -42 | -126 | -31 | -31 | / | / | / | /
CCC(C(=O)NCCC(C)C)n1ccc2cc(S(=O)(=O)N3CCCCC3)ccc21 (centres undefined) | -35 | 67* | 10 | 26 | 17 | 5 | 45 | 23 | -9
Cc1ccnc(NC(=O)c2cccc(NC(=O)Cc3ccccc3)c2)c1 | 10 | 95* | -40 | 21 | -12 | 41 | 3 | 25* | -16
Cc1sc2nc(C3CC3)nc(SCC(=O)N3CCc4ccccc4C3)c2c1C | -9 | 25 | -6 | -2 | -6 | 21 | / | / | /
COc1ccccc1-n1c(=O)c2c3c(sc2n2c(SC)nnc12)CCC3 | 18 | 52 | -11 | 5 | 4 | -6 | 15 | -4 | 17
Cc1nnc(SCC(=O)Nc2sccc2C(N)=O)s1 | 2 | -2 | / | -26 | -15 | / | / | / | /
COc1ccc(C2CC(c3ccco3)n3ncnc3N2)cc1 (centres undefined) | -16 | 57* | 8 | 9 | 1 | 0 | 10 | 15 | -3
COc1ccc(NC(=O)[C@H](C)NC(=O)C2CCN(S(=O)(=O)c3ccc(OC)cc3)CC2)cc1 | -4 | 4 | 31 | 22 | 26 | -9 | / | / | /
Cc1ccc2c(c1)nnn2C1CCN(S(=O)(=O)c2ccc(C(=O)N3C(C)CCCC3C)cc2)CC1 (centres undefined) | -52 | 67* | -36 | 26 | 15 | 41 | 69* | 30* | 18
COC(=O)c1cc(S(=O)(=O)N2CCN(c3ccc([N+](=O)[O-])cc3)CC2)c[nH]1 | -7 | 51 | 22 | 8 | 16 | 9 | 21 | -1 | -68
COc1cc(C2C3=C(COC3=O)Oc3cc4c(cc32)OCO4)cc(OC)c1O (centres undefined) | / | 50 | / | / | / | / | 67* | 64* | 12
O=C1c2ccccc2NC(c2ccccc2)N1Cc1ccccc1 (centres undefined) | 18 | 0 | -17 | 7 | -17 | 4 | / | / | /
O=C(Nc1ccccc1)N1CCC(C(=O)N2CCCC(C(F)(F)F)C2)CC1 (centres undefined) | 11 | 92* | -5 | 10 | -4 | / | 23 | 14 | -47
COc1ccc(C(=O)NN(C)c2nc(C(F)(F)F)nc3ccccc23)cc1 | / | 56* | 33 | / | / | 18 | 55* | 63* | 1
Cc1onc(-c2ccccc2Cl)c1C(=O)N1CCCCCC1 | 3 | 59* | 6 | 20 | 8 | / | 24 | 4 | 4
SMILES | 697 NFkB inh | Gli-Sufu block | aSyn UTR inh | Mdm2 MdmX PPI | Jurkat NFkB inh | CSC inhib | Gli antag conf | SufuKO cytotox | Wnt3a counter
CN(C)c1ccc(N/C(N)=N/c2nc(C(F)(F)F)cc(C(F)(F)F)n2)cc1 | -10 | 50 | -35 | 17 | 0 | -7 | 22 | 12 | -21
OCCC1CN(Cc2ccccc2O)CCN1CCCc1ccccc1 (centres undefined) | 5 | 54 | -5 | 14 | 1 | -9 | 30 | -1 | -43
C(=NN=C1c2ccccc2-c2ccccc21)c1ccc2c(c1)OCO2 | / | -14 | / | / | / | / | / | / | /
CC(=O)c1ccc(N2CCN(c3ncc(C(F)(F)F)cc3Cl)CC2)cc1 | -13 | -1 | 1 | 13 | 21 | 25 | / | / | /
O=S(=O)(NCc1cn2ccccc2n1)c1cccs1 | -9 | -10 | -64 | -2 | -20 | -1 | / | / | /
Cc1cc(C)c(S(=O)(=O)N2CCCCC2)c(C)c1N(C)S(=O)(=O)c1ccc(Cl)cc1 | 8 | 4 | 20 | 22 | -3 | 24 | / | / | /
CN(C)S(=O)(=O)c1cccc(NC(=O)c2ccc(N3CCOCC3)c([N+](=O)[O-])c2)c1 | 12 | 5 | 25 | 18 | 5 | 2 | / | / | /
O=C(Nc1cc(Sc2ccccn2)cc([N+](=O)[O-])c1)c1ccc([N+](=O)[O-])cc1 | -9 | 55 | / | 33 | 12 | 6 | 24 | 26* | -51
C/C(=N/NC(=O)Cc1cccs1)c1ccco1 | -1 | -13 | -10 | 29 | 19 | -5 | / | / | /
COc1ccccc1OCCNC(=O)C1CC(=O)N(c2cccc(SC)c2)C1 (centres undefined) | -23 | 95* | 3 | -2 | -17 | 10 | 28 | 20 | -26
COc1ccc(Nc2nc(-c3c(C)nc4ncccn34)cs2)cc1 | / | 71* | / | / | / | / | 75* | 66* | -70
COc1ccc(-c2cn3nc(SCC(=O)NC4CCCCC4)ccc3n2)cc1 | -131 | -74 | 0 | -63 | -121 | -15 | / | / | /
O=C(O)Cn1ncc2ccccc2c1=O | -2 | -3 | 11 | 0 | -11 | 5 | / | / | /
Cc1ccc(NC(=O)C2SC(=Nc3ccccc3)C(C(=O)Nc3ccc(Cl)cc3)=C2N)cc1 (centres undefined) | / | -1 | / | / | / | / | / | / | /
CC1CCCN(C(=O)CN2C(=O)CSc3ccc(S(=O)(=O)N4CCOCC4)cc32)C1 (centres undefined) | -6 | -3 | -5 | 8 | -5 | -7 | / | / | /

From PubChem
